According to PubChem BioAssay:
The source made the active and inactive calls. Unless noted, how the calls were made is not given here.

Legend:
[1] = anti-His antibody binders, primary screen, artefact control for SMM control protein annotation, biochemical, small-molecule microarray, 635 nm fluorescence (AID 1128); settings: anti-His Alexa647 antibody binding, higher = more signal;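 further: score merges feature fluorescence with signal-to-noise for each printed compound spot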
[2] = test system: Human papillomavirus type 1a E7 protein (residues 1-88); assay: HPV1a E7 small-molecule binders, primary screen, biochemical, small-molecule microarray, residues 1-88, 635 nm (AID 1129); settings: small-molecule microarray binding, fluorescence 635 nm; higher = more signal
[3] = target: Focal adhesion kinase 1 (Homo sapiens) (UniProt Q05397); assay: small-molecule microarray binders of FAK, primary screen, biochemical, 635/667 nm fluorescence, BSA, DTT (AID 1130); settings: PTK2 binding, 635 nm fluorescence, higher = more signal;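 further: composite of spot emission at 667 nm and signal to noise over triplicate slides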
[4] = test system: Fibrinogen (Alexa647-labelled); assay: fibrinogen binders on compound microarrays, profiling panel, artefact control for SMM control-protein annotation, biochemical, small-molecule microarray, 635/667 nm fluorescence (AID 1131); settings: fibrinogen-A647 binding fluorescence, higher = more signal;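 further: z-score merges 667 nm fluorescence with per-spot signal-to-noise over triplicate slides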
[5] = target: Follistatin (Homo sapiens) (UniProt P19883); assay: follistatin binders on small-molecule microarrays, primary screen, biochemical, small-molecule microarray, 635/667 nm fluorescence (AID 1132); settings: FST binding, 635 nm fluorescence, higher = more signal
[6] = target: Fibroblast growth factor 2 (Homo sapiens) (UniProt P09038); assay: FGF2 binders on small-molecule microarrays, primary screen, biochemical, small-molecule microarray, 635/667 nm fluorescence (AID 1133); settings: small-molecule microarray binding, FGF2, fluorescence 635/667; higher = more signal
[7] = mitochondrial membrane potential change in A549 cells, profiling panel, cell-based, JC-1 fluorescence, basal, 24 h, 100 nL (AID 1138); settings: higher = more signal;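 further: A549 lung adenocarcinoma cells under basal conditions with no added stimulus; test concentration not given here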
Lefty1 = Lefty1 binders on small-molecule microarrays, primary screen, biochemical, small-molecule microarray, 635/667 nm fluorescence (AID 1139); settings: small-molecule microarray binding, fluorescence 635/667; higher = more signal
[8] = test system: wheat germ agglutinin (Triticum aestivum), Alexa647-labelled; assay: wheat germ agglutinin binders on compound microarrays, profiling panel, artefact control for SMM control-protein annotation, biochemical, small-molecule microarray, 635/667 nm fluorescence (AID 1140); settings: WGA-A647 binding, 635 nm fluorescence, higher = more signal;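 further: score merges 667 nm feature emission with signal to noise over triplicate slides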
[9] = target: Luciferin 4-monooxygenase (Photinus pyralis) (UniProt P08659); assay: firefly luciferase enzyme inhibitors, primary screen, biochemical, luminescence, purified enzyme, 2006 set (AID 1141); settings: SteadyGlo luminescence, 30 min, higher = more signal, called active from +8 up or from −8 down;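 further: cell-free assay with purified firefly luciferase at 100 ng per well in PBS; test concentration not given here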
[10] = test system: Wnt5a (protein binding on small-molecule microarray); assay: Wnt5a binders on small-molecule microarray, primary screen, biophysical, 635/667 nm fluorescence (AID 1142); settings: 635 nm fluorescence, higher = more signal;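 further: fluorescence read at 667 nm with signal to noise per printed feature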
[11] = cell viability in Huh7 cells, primary screen, cytotoxicity control for HCV replication inhibitor project, CellTiter-Glo luminescence, basal, 48 h (AID 1143); settings: Huh7 HCV replicon, higher = more signal, called active from +8 up or from −8 down;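 further: Huh7 hepatoma cells carrying a hepatitis C replication reporter with no stimulus; test concentration not given here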
[12] = P. aeruginosa biofilm formation inhibitors, primary screen, PAO1 strain, BacTiter-Glo luminescence, LB-PBS (AID 1144); settings: 12 h, higher = more signal
[13] = CREB reporter modulators without forskolin, primary screen, cell-based, PC12, CRE-LacZ reporter, unstimulated (AID 1145); settings: no forskolin, luminescence, 4.5 h, higher = more signal, called active from +8 up or from −8 down
[14] = CREB reporter modulators under forskolin, primary screen, cell-based, PC12, CRE-LacZ reporter, forskolin-stimulated (AID 1146); settings: luminescence, 4.5 h, higher = more signal, called active from +8 up or from −8 down;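 further: PC12 cells with 6xCRE LacZ reporter stimulated by forskolin 10 µM; beta-galactosidase reporter signal reflecting CREB driven transcription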
[15] = target: Streptavidin (Streptomyces avidinii) (UniProt P22629); assay: streptavidin binders on small-molecule microarray, primary screen, artefact control for SMM compound annotation, biophysical, 635/667 nm fluorescence (AID 1147); settings: streptavidin binding, higher = more signal;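 further: signal reflects streptavidin binding to arrayed compounds as a control protein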
[16] = small-molecule binders of probe aInhba, primary screen, biochemical, small-molecule microarray, 635/667 nm fluorescence (AID 1148); settings: higher = more signal;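 further: score merges 667nm spot fluorescence with signal-to-noise for antibody binding to printed compounds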
Torsin-1A (Homo sapiens) [17] = target: Torsin-1A (Homo sapiens) (UniProt O14656); assay: torsin A binders from cell lysate, primary screen, small-molecule microarray, wild-type, 635/667 nm (AID 1149); settings: COS7 hTOR1A-WT lysate, 635 nm fluorescence, higher = more signal
Torsin-1A (Homo sapiens) [18] = target: Torsin-1A (Homo sapiens) (UniProt O14656); assay: small-molecule binders of mutant TOR1A in lysate, primary screen, cell lysate, small-molecule microarray, COS7 lysate, 635/667 nm fluorescence (AID 1150); settings: COS7 hTOR1A mutant lysate, 635 nm fluorescence, higher = more signal;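 further: score pools 667 nm emission and signal to noise measuring lysate protein binding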
[19] = test system: Sonic hedgehog protein (Shh); assay: small-molecule binders of Shh protein, primary screen, biochemical, small-molecule microarray, 635/667 nm fluorescence (AID 1151); settings: small-molecule microarray binding, 635 nm fluorescence; higher = more signal;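 further: Shh protein binding to compounds spotted on small-molecule microarray slides; score combines spot fluorescence intensity with signal-to-noise across triplicate slides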

Sequence of Follistatin (Homo sapiens) (P19883 whole entry, looked up): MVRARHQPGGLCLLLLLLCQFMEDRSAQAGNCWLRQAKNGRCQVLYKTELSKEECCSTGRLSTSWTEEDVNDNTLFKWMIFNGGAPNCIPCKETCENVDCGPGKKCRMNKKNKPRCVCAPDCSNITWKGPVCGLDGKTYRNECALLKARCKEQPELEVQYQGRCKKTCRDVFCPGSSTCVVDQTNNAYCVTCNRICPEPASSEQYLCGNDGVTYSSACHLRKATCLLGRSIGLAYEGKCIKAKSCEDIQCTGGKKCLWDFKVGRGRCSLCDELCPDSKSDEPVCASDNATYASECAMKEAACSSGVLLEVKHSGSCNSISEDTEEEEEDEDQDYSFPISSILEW
Sequence of Luciferin 4-monooxygenase (Photinus pyralis) (P08659 whole entry, looked up): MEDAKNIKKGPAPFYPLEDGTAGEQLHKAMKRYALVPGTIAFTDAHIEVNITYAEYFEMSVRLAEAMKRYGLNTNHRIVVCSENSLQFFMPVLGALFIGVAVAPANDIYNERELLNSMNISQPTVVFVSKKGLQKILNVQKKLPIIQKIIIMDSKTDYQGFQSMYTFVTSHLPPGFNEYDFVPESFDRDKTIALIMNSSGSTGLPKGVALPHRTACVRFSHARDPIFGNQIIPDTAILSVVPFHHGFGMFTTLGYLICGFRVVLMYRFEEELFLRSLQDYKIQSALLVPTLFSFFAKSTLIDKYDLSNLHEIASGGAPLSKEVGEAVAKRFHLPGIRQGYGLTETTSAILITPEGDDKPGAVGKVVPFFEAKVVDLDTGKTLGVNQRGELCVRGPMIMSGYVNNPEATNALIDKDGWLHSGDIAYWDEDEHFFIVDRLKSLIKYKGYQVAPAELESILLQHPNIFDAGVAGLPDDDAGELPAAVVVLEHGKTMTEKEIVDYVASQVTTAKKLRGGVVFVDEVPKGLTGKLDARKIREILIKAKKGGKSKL
Sequence of Fibroblast growth factor 2 (Homo sapiens) (P09038 whole entry, looked up): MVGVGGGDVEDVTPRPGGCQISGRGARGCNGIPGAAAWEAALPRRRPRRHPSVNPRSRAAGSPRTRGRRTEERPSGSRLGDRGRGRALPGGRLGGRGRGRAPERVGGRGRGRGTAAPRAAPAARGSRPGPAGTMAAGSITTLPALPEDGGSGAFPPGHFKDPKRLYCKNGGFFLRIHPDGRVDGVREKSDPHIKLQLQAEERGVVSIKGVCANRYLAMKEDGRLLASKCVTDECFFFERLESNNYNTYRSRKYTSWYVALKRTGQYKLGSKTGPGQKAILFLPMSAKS
Sequence of Torsin-1A (Homo sapiens) (O14656 whole entry, looked up): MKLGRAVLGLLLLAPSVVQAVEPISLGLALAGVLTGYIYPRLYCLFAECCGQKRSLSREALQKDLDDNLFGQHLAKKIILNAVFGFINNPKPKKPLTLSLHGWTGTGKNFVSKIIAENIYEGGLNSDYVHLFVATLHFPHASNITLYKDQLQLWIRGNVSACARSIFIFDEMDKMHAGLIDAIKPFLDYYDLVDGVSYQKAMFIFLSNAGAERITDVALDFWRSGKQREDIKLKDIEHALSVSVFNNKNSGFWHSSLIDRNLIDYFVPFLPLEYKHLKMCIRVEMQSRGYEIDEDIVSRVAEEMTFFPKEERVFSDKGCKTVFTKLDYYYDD
Sequence of Focal adhesion kinase 1 (Homo sapiens) (Q05397 whole entry, looked up): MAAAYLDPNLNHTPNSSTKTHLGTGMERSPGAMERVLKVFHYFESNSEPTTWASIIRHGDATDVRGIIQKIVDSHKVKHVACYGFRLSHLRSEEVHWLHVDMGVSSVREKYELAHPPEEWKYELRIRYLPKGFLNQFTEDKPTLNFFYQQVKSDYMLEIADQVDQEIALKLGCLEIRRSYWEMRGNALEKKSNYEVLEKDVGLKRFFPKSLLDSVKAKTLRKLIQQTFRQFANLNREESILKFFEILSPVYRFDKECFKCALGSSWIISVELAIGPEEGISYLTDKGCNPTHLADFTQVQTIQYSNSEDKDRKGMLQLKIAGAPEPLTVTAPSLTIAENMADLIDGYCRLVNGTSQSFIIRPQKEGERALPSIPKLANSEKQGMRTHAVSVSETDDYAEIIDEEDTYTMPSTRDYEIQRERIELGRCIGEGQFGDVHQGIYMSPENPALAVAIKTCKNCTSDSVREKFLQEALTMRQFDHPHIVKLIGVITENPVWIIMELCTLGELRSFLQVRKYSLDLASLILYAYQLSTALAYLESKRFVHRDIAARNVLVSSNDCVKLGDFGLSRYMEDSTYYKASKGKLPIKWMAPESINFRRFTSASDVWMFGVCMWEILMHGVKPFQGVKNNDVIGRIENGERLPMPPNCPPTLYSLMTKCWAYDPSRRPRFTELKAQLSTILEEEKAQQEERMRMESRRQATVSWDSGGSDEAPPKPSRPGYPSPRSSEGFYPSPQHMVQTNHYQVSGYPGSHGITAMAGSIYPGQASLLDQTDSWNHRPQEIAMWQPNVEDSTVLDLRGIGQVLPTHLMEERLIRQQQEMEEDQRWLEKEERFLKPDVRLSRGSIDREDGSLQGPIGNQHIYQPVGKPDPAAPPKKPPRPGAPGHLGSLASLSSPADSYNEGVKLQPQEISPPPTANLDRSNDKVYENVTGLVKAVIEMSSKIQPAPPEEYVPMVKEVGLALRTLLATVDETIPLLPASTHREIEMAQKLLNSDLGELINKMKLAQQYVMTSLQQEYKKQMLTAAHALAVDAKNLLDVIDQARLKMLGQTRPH
Sequence of Streptavidin (Streptomyces avidinii) (P22629 whole entry, looked up): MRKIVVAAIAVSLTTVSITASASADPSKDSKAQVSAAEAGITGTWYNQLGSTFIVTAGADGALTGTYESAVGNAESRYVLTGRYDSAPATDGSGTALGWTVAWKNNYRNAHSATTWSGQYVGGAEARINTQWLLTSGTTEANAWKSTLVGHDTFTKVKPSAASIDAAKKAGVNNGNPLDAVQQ

| SMILES | composite z-score [1] | composite z-score [2] | composite z-score [3] | composite z-score [4] | composite z-score [5] | composite z-score [6] | z-score [7] | composite z-score (Lefty1) | composite z-score [8] | z-score [9] | composite z-score [10] | z-score [11] | z-score [12] | z-score [13] | z-score [14] | composite z-score [15] | composite z-score [16] | composite z-score (Torsin-1A (Homo sapiens) [17]) | composite z-score (Torsin-1A (Homo sapiens) [18]) | composite z-score [19] |
| --- | --- | --- | --- | --- | --- | --- | --- | --- | --- | --- | --- | --- | --- | --- | --- | --- | --- | --- | --- | --- |
| COCCOC(=O)N1C(=O)[C@@]2(c3cc(C#Cc4ccc(OC)cc4)ccc31)[C@H](c1ccc(O)cc1)N1[C@H](c3ccccc3)[C@H](c3ccccc3)OC(=O)[C@H]1[C@@H]2C(=O)N1CCCCCCC1 | -1.01 | 1.11 | 0.415 | 0.377 | 1.25 | 0.408 | -0.421 | 0.391 | 0.484 | -0.564 (inactive) | 0.608 | -0.86 (inactive) | -0.144 (inactive) | 0.0653 (inactive) | 0.895 (inactive) | 1.25 | 1.12 | -0.0107 | 0.913 | 0.379 |
| COc1ccc([Si](C)(C)[C@@H]2[C@@H](CCO)O[C@]3(C(=O)N(Cc4ccc(N5CCCCC5=O)cc4)c4ccccc43)[C@H]2C)cc1 | 2.21 | 1.14 | -0.0284 | 0.842 | 1.07 | 1.1 | 1.74 | 0.572 | 0.916 | -1.24 (inactive) | 0.123 | -7.34 (inactive) | -0.701 (inactive) | 8.03 (active) | -1.2 (inactive) | 0.269 | -0.0471 | 0.0458 | 0.342 | 1.72 |
| COCCOC(=O)N1C(=O)[C@@]2(c3cc(C#CC4(O)CCCCCC4)ccc31)[C@H](c1ccc(O)cc1)N1[C@H](c3ccccc3)[C@H](c3ccccc3)OC(=O)[C@H]1[C@@H]2C(=O)NC[C@H](O)c1ccccc1 | 0.496 | 1.16 | 0.987 | 0.87 | 1.26 | 1.64 | -0.939 | 1.28 | 0.733 | -0.001 (inactive) | 0.677 | -1.48 (inactive) | -0.277 (inactive) | 0.712 (inactive) | -0.61 (inactive) | 0.383 | -0.125 | 0.116 | 1.09 | 1.21 |
| O=C1N(Cc2ccccc2)c2ccccc2[C@@H]2OC(c3ccc(OCCCO)cc3)=N[C@]12Cc1ccccc1 | 0.205 | 1.24 | 0.623 | 0.787 | 1.12 | 1.12 | -1.31 | 0.183 | 0.849 | -3.86 (inactive) | -0.0069 | -4.55 (inactive) | -0.236 (inactive) | 1.37 (inactive) | -1.64 (inactive) | 0.89 | -0.0332 | 0.378 | 0.534 | 0.809 |
| CC=CC(O)C1C=CC2C(=O)N(c3ccccc3)C(=O)C2N1Nc1ccccc1F (stereo not given) | 0.817 | 0.217 | 0.451 | -1.06 | 0.0954 | -0.189 | -1.05 | -0.844 | 0.0224 | 0.597 (inactive) | 0.713 | -0.118 (inactive) | 0.103 (inactive) | 0.481 (inactive) | 1.23 (inactive) | -0.0607 | 0.572 | 0.804 | 0.42 | -0.371 |
